# HepG2 viability = qHTS for Inhibitors of TGF-b: Cytotox Counterscreen; HepG2 CAGA-GFP viability, ATP luminescence, 18 h; Potency, µM (top dose mostly 46.1 µM), hits mostly cytotoxic; 410,000 compounds, 0.76% hits
#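 HepG2 CAGA-GFP cells (1000/well, DMEM with 1% FBS) received compound, then TGF-beta at 500 pg/mL final, and were incubated 18 hours at 37 degrees C. Viability was read by CellTiter-Glo luminescence. Media-only wells were set as complete cell-killing and DMSO as no toxicity.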
# KB-3-1 tox = qHTS assay for MDR1-selective chemotherapeutics: Primary screen using the parental adenocarcinoma cell KB-3-1; KB-3-1 viability, CellTiter-Glo ATP luminescence, 72 h; Potency, µM (doses to about 46.1 µM), usual class: cytotoxic; 400,000 compounds, 1.4% hits; AID 1347075, 2019; also: nearly all actives have a fitted effect of over 60% in size
#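 Multi-concentration cytotoxicity screen in KB-3-1 cells grown in DMEM lacking phenol red with 10% FBS. After 72 h at 37 °C with compound, ATP-dependent luminescence was recorded.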
# TGFb inhibitor = qHTS for Inhibitors of TGF-b; AID 588855, 2011; 410,000 compounds, 1.2% hits; Potency, µM (titrated, usually from 46.1 µM), actives largely listed as inhibitors; HepG2 CAGA-GFP TGF-b/SMAD3 reporter, GFP fluorescence, 18 h; TGF-beta stimulated, 500 pg/mL final; also: nearly all actives have a fitted effect of over 65% in size
#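 Inhibition was scored as loss of TGF-beta-induced (500 pg/mL final, 18 hours, 37 degrees C) GFP in HEPG2 cells carrying a CAGA-GFP reporter, in DMEM with 1% FBS. Well GFP was summed per cell; Activity was normalised to unstimulated and stimulated DMSO wells, then concentration-response fitting.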
# KB-V1 cytotox = qHTS assay for MDR1-selective chemotherapeutics: Primary screen using the drug-selected MDR subline cells KB-V1 | Potency, µM (series often up to 46.1 µM), usual class: cytotoxic | KB-V1 MDR cells viability, CellTiter-Glo, 72 h | 400,000 compounds, 3.4% hits; also: nearly all actives have a fitted effect of over 60% in size
#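 Readout: CellTiter-Glo luminescence, 10 min after addition. Cells: KB-V1 MDR subline, 72 h at 37 degrees C with compound. Analysis: corrected, normalized data fitted to concentration-effect curves.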
# ATXN2 expr inh = Primary qHTS for Inhibitors of ATXN expression; HEK-293 ATXN2-luciferase reporter, luminescence, 24 h; Potency, µM (doses to about 57 µM), usual class: inhibitors; 360,000 compounds, 0.72% hits; AID 1745845, 2022; also: nearly all actives have a fitted effect of over 55% in size
#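 qHTS (up to 57 uM final) was run with 24 h compound exposure of reporter cells at 37 °C. Each well was multiplexed: SteadyGlo luminescence measured ATXN2-luciferase expression after a fluorogenic Gly-Phe-AFC viability readout (25 uM final).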
# S2 tox = Viability Counterscreen for Primary qHTS for Inhibitors of ATXN expression; Potency, µM (doses to about 56.7 µM), actives largely listed as cytotoxic; AID 651635, 2014; S2 cells (HEK-293 line with an ATXN2-luciferase reporter) viability, CellTiter-Fluor protease fluorescence, 24 h; 400,000 compounds, 0.49% hits; also: nearly all actives have a fitted effect of over 40% in size
# A number is an active result; i = inactive; ? = inconclusive; nt = no result shown. A selection: hits, their analogues and other compounds. The true share with any hit is near 5.9%. Calls follow the shape of the dose curve; as a rule, active = well fitted curve in the direction sought with a large enough effect; inconclusive = small, poorly fitted or top-dose-only effect, or another doubt; inactive = no such curve, though single readings can be large; an effect the other way counts as inactive or inconclusive.
SMILES,HepG2 viability,KB-3-1 tox,TGFb inhibitor,KB-V1 cytotox,ATXN2 expr inh,S2 tox
O=C(Nc1ccc2nc(-c3cccs3)c(-c3cccs3)nc2c1)N1CCOCC1,i,i,i,16µM,i,i
CN(C1=C(NC(=O)c2ccccc2)C(=O)c2ccccc2C1=O)C1CCS(=O)(=O)C1 (stereo not given),18µM,?,18µM,?,?,32µM
O=C(C1CCN(c2nc(-c3ccccc3)nc3c2CCC3)CC1)N1CCCC1,i,i,?,i,?,i
COC1=C(N)C(=O)c2nc(-c3nc(C(=O)O)c(C)c(-c4ccc(OC)c(OC)c4O)c3N)ccc2C1=O,i,0.146µM,0.282µM,0.206µM,i,2.24µM
Brc1ccccc1OCCCCn1cnc2ccccc21,i,5.2µM,i,?,i,i
CCOc1ccc(CCNS(=O)(=O)c2c(C)nc3sc(C)cn3c2=O)cc1OCC,i,i,i,i,nt,nt
CC(=O)C1=C(C)NC(SCC(=O)c2ccc(Cl)cc2)=C(C#N)C1CC(C)C (stereo not given),i,i,i,21µM,i,i
Nc1nc(=S)c2ncn([C@@H]3O[C@H](CO)[C@@H](O)[C@H]3O)c2[nH]1,i,?,i,0.92µM,?,i
O=[N+]([O-])c1cccc(NC(=S)NCc2ccncc2)c1,i,i,i,i,i,?
COC(=O)N/N=C/c1cn(CCCOc2ccccc2)c2ccccc12,i,?,?,23µM,i,i
Cc1ccc(NC(=O)/C=C/c2ccc([N+](=O)[O-])s2)cc1,i,?,i,?,i,i
CCN(CC)CCNc1ccc(CO)c2sc3ccccc3c(=O)c12,i,16.4µM,?,?,28.2µM,31.6µM
CCCN(C(=O)COc1cc(=O)n(CC)c2ccccc12)c1ccc(C(C)C)cc1,i,?,?,13µM,?,?
S=C1NC[C@H](CC2CCCCC2)N1CC1CCCCC1,i,i,?,i,32µM,18µM
Cn1c(/C=C/c2ccc(Cl)cc2Cl)c([N+](=O)[O-])c(=O)n(C)c1=O,i,7.3µM,i,?,?,?
O[C@@H]1C[C@H](c2ccc(Cl)cc2)N(CC2CCCCC2)C[C@H]1n1cc(C2CC2)nn1,i,i,i,i,i,i
Clc1ccc2oc(-c3ccccc3)cc(=NCCCN3CCOCC3)c2c1,i,?,?,21µM,i,nt
CCCc1oc2ccc(NS(=O)(=O)c3ccc(OCC)cc3)cc2c1C(=O)OCC,i,nt,?,nt,nt,nt
Cc1ccccc1-n1c(SCc2ccc(Cl)cc2)nc2[nH]ncc2c1=O,i,i,?,i,?,?
COc1ccc(Cn2nc(-c3ccccc3)c(N3CCCCC3)cc2=O)cc1,22µM,i,?,?,i,i
O=C(CSc1c2c(nc3cc(Cl)ccc13)CCCC2)NCCCN1CCOCC1,i,i,?,i,nt,?
CC(=O)Nc1ccc(S(=O)(=O)Nc2nc3n(n2)C(c2ccccc2)C=C(c2ccc(Cl)cc2)N3)cc1 (stereo not given),i,nt,i,nt,nt,nt
CCC(C)(C)NC(=O)C(c1ccc(C)o1)N(C(=O)c1csnn1)c1cccc(F)c1 (stereo not given),i,i,i,16.4µM,i,i
COc1ccc(OC)c(Nc2cc(C)nc3nc(C)nn23)c1,i,7.31µM,i,20.6µM,i,i
COc1ccccc1C(=O)NC(=S)/C=C1/N(C)c2ccccc2C1(C)C,i,i,22µM,i,i,?
C=CC[C@@H](CC(=O)N(CCO)Cc1ccccc1)C(=O)NC[C@H](OC(=O)[C@@H](CC=C)Cc1ccc(F)cc1)c1ccccc1,i,?,?,16.4µM,?,20µM
C=CCC[C@H](Cc1ccc(F)cc1)C(=O)OC[C@@H](Cc1c[nH]c2ccccc12)NC(=O)[C@@H](CC=C)CC(=O)N[C@H](CO)Cc1ccccc1,i,i,i,i,i,?
Cc1csc(SCc2nc3sc4c(c3c(=O)[nH]2)CCC4)n1,i,i,i,5.2µM,i,i

# High-throughput results (PubChem)
